This excerpt belongs to a sample that is enriched for hits.
FECH block – inhibitors of human ferrochelatase, primary screen, biochemical, purified FECH, Ni-mesoporphyrin absorbance | Ni-mesoporphyrin absorbance 550 nm | calls only at 10 µM (by protocol) | hit rate 3.3% among 20,000;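 active = enzyme reaction rate more than 3 SD below the solvent-only control wells on the same plate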;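 also: lower slope than DMSO wells means FECH inhibition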
Target sequence (P22830 whole entry, looked up): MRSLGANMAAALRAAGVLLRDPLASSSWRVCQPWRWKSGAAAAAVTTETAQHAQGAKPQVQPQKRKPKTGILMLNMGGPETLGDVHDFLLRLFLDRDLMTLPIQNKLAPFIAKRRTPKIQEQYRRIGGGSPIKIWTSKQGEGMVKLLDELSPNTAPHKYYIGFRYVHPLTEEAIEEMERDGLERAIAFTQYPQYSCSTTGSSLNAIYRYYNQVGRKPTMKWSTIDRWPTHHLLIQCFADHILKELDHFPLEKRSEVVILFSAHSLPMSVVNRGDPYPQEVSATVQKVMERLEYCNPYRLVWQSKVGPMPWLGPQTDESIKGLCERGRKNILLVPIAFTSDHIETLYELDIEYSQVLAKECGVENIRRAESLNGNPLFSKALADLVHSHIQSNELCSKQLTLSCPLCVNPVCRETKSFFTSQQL
Numbers without * were called inactive; i = inactive; + = active, no number.

SMILES	FECH block
COc1ccc(CNc2nc3nc(CNc4ccc(OC)cc4)cc(=O)n3[nH]2)cc1	i
CCc1ocnc1C(=O)N1CCCC(C(=O)c2ccccn2)C1 (stereo not given)	i
CCCc1cc(=O)n2[nH]c(CNc3ccc(C)cc3)nc2n1	+
CCc1cccc(NC(=O)CN2CCN(Cc3ccccc3C)S2(=O)=O)c1	i
CCCNC(=O)Cn1c(=O)n(Cc2ccc(C(=O)NCCC)cc2)c(=O)c2cc(OC)c(OC)cc21	i
O=C(NCc1ccccc1)c1nc[nH]c1C(=O)NCc1cccnc1	i
CC(C)c1nccn1CC(c1ccc(F)cc1)N1CCCC1 (stereo not given)	i
CC1CCN(C(=O)c2[nH]cnc2C(=O)NC2CCCCC2)CC1	i
O=C(CN1CCN(Cc2ccccc2Cl)S1(=O)=O)Nc1ccc(Cl)cc1	i
CC(C)CN1CC(C(=O)N2CCc3[nH]nc(-c4cccc(F)c4)c3C2)CC1=O (stereo not given)	i
Cc1cnc(NCCNC(=O)c2cccnc2)nc1N(C)C	+
CC(C)c1ccc2c(c1)-c1ccccc1S(=O)(=O)N2CC(=O)N1CC(=O)Nc2ccccc21	i
COCCNC(=O)CSCc1nc(-c2ccc(C)cc2)no1	i
Cc1ccc(C2=CC(c3ccc(Cl)cc3)n3nc(NC(=O)c4ccccc4)nc3N2)cc1 (stereo not given)	+
Cc1ccc(C)c(NC(=O)CN2CCN(Cc3ccc(F)cc3Cl)S2(=O)=O)c1	i
O=C(CN1CCN(Cc2ccc(Cl)cc2)S1(=O)=O)Nc1cccc(Cl)c1	i
CCC(NC(=O)CCC(=O)NC1CCCCCCC1)c1ccnn1C (stereo not given)	+
COc1nc(OC)nc(-c2ccc(C)cc2-n2cccn2)n1	i
Cc1cnc(CNC(=O)C2CC(=O)N(CC(C)C)C2)cn1 (stereo not given)	i
CCCc1c(C)nc2ncnn2c1Sc1ccccc1NC(=O)c1ccc(F)cc1	i
CCCc1c(C)nc2ncnn2c1Sc1ccc(NC(=O)CC)cc1	i
Cc1ccc(CN2c3ccccc3-c3nc(SCC(=O)Nc4cc(Cl)ccc4C)ncc3S2(=O)=O)cc1	i
CC(C)(C)c1ccc(S(=O)(=O)NCCn2c(C(F)(F)F)nc3cccnc32)cc1	i
Cc1ccc(NC(=O)CN2CCN(Cc3ccc(F)cc3Cl)S2(=O)=O)cc1	+

Assay outcomes deposited in PubChem by Corson Lab, School of Medicine, Indiana University.
